Test results taken from PubChem BioAssay.
Unmarked numbers belong to inactive results. Activity calls are given as the source filed them.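 Rule for the calls: active = inhibition above the hit cutoff set in the earlier primary screen (cut at about 27% in these data); inactive = the rest.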

molecular target: Protein phosphatase methylesterase 1 (Homo sapiens) (UniProt Q9Y570); test: PME-1 inhibitor activity retest, confirmation, biochemical, fluorescence polarization, FP-Rh probe, triplicate (AID 2171); conditions: recombinant PME-1, FP-Rh probe fluorescence polarization; at 5.9 µM; hits give high values;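 note: 0% = enzyme with DMSO and 100% = wells lacking PME-1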
Sequence (Q9Y570 whole entry, looked up): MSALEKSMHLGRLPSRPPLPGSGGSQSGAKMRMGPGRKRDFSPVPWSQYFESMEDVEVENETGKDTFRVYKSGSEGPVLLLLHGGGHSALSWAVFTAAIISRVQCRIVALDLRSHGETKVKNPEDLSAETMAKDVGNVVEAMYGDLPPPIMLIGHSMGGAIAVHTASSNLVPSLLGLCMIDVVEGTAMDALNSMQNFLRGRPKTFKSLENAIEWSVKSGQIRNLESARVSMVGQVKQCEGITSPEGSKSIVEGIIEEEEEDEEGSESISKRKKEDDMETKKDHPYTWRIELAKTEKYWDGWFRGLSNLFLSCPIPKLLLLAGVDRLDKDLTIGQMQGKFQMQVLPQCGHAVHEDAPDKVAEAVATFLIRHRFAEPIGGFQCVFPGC

Structure (SMILES)	inhibition
Cc1c(O)ccc(/C=N/Nc2nc(-c3cccnc3)nc3ccccc23)c1O	48.8% (active)
O=S(=O)(c1ccc(-c2csc(Nc3ccc(Br)cc3)n2)cc1)N1CCCC1	16.5%
Cc1[nH]c2ccccc2c1/C=N/Nc1nc(Nc2ccccc2)nc(N2CCOCC2)n1	34.2% (active)
Cc1ccc(NC(=S)NNc2ccc([N+](=O)[O-])cc2S(=O)(=O)Nc2ccccc2C(=O)O)cc1C	60.2% (active)
CNc1ccc2c3c(cccc13)C(=O)N(C)C2=O	71.2% (active)
CCCn1nc([N+](=O)[O-])c(C(C#N)c2nc3ccccc3o2)c(Cl)c1=O (stereo not given)	36.5% (active)
Oc1[nH]c2ccccc2c1N=Nc1nc2ccccc2s1	14.1%
Nc1c(N=Nc2ccccc2F)c(=O)[nH]n1-c1ccccc1	30.1% (active)
O=C(c1cccs1)N1CCC(c2nc3c(nnn3Cc3ccccc3Cl)c(=O)[nH]2)CC1	25.4%
Oc1[nH]c2ccccc2c1C=Nc1ccc2c(c1)OCO2	23.6%
C/C(=N\Nc1ccccc1C(=O)O)c1ccncc1	1.32%
Cc1ccccc1NC1=C/C(=N\S(=O)(=O)c2cccs2)c2ccccc2C1=O	38.4% (active)
COc1ccc(/C=C/c2c(-c3ccc(OC)cc3)oc3cccnc23)cc1	24.5%
CSc1nsc(/C=C/Nc2ccc(O)cc2C)c1C#N	-1.46%
O=c1nc(/C=C/c2cc([N+](=O)[O-])ccc2Cl)cc(C(F)(F)F)[nH]1	25.3%
N#Cc1ccc(Nc2nc(-c3ccc(O)cc3O)cs2)cc1C(F)(F)F	51.9% (active)
CCN(CC)c1ccc(/C=N/NC(=O)c2cccc(S(=O)(=O)Nc3ccccc3OC)c2)c(O)c1	25.8%
COc1cc(/C=N/NC(=O)C(Cc2c[nH]c3ccccc23)NC(=O)OCc2ccccc2)cc([N+](=O)[O-])c1O (stereo not given)	15.4%
COc1cccc(N=Nc2c(=O)[nH]n3c(=O)c4c([nH]c23)CCC4)c1	36.8% (active)
COc1ccccc1/C=C/C=N/n1c(-c2cc(-c3ccccc3)n[nH]2)n[nH]c1=S	23.4%

Structure (SMILES)	inhibition
Cc1ccc(N=Nc2c(N)n(-c3ccccc3)[nH]c2=O)cc1	33.1% (active)
Cc1cccc(NC(=S)N/N=C/c2c[nH]c3ccccc23)c1	33.3% (active)
O=S(=O)(Nc1cc2nc3ccccc3nc2n1Cc1ccccc1)c1ccc(Cl)cc1	42.4% (active)
CCOC(=O)C1CCCN(C(=O)C2c3ccccc3Oc3ccccc32)C1 (stereo not given)	16%
O=C(O)c1ccccc1Nc1cccc(OCc2ccc3ccccc3n2)c1	20%
O=C(Nc1cccc(-c2csc(Nc3ccccc3)n2)c1)c1cc([N+](=O)[O-])cc(C(F)(F)F)c1	23%
COC(=O)N1C(=O)[C@](c2ccc(OC)cc2)(C(C)C)N1C(=O)OC	48.2% (active)
Fc1ccc2nc(Nc3nc4cc5c(cc4s3)OCCO5)sc2c1	77.5% (active)
C=CCn1c(SCC(=O)N2CCCC2=O)nc2sc(CC)cc2c1=O	11.2%
Cn1c(O)c(/C=N/NC(=O)c2cc3ccccc3cc2O)c2ccccc21	58.7% (active)
Cc1[nH]c2ccccc2c1N=Nc1ccccc1C(=O)O	20.8%
COc1ccc2c(c1)CC/C(=C\Nc1ccc3c(c1)OCO3)C2=O	36.9% (active)
CCN(CC(=O)Nc1c(F)cccc1F)C(=O)CCc1ccc(OC)cc1	6.49%
Cc1ccc(Nc2nnc(SCC(=O)c3ccc(O)cc3O)s2)cc1	40.8% (active)
CCOc1cc(-c2cc(-c3ccc(N)cc3)nc(N)c2C#N)ccc1O	41.5% (active)
S=C(NCCNC(=S)Nc1ccccc1)Nc1ccccc1	19.9%
O=C(N/N=C\c1ccc(COc2ccc([N+](=O)[O-])cc2)o1)c1cccc(Cl)c1	9.99%
COc1ccc(NC(=S)NNc2ccc(S(=O)(=O)Nc3ccccc3C(=O)O)cc2[N+](=O)[O-])cc1	44.9% (active)
CCOC(=O)N1CC=C2C(C#N)=C(N)C(C#N)(C#N)[C@H](c3ccc(OC(C)C)c(OCC)c3)[C@H]2C1	41.6% (active)
COc1ccc(NC(=S)Nc2ccc3nsnc3c2)cc1	24.3%
